According to PubChem BioAssay (Tox21):
“And” between values parts separate entries of the source, which are not always exact repeats. Equal values may be shown once. Results filed as inconclusive are left out. Entries that show only a call come without a potency. A structure can be active in one record and inactive in another. The source made the active and inactive calls. Unless noted, calls come from the whole dose curve; as a rule, active = well fitted curve in the direction sought with a large enough effect in the repeat runs; inconclusive = weak or mixed curves; inactive = no such curve, though single readings can be large; an effect the other way counts as inactive or inconclusive.

Key:
[1] = qHTS assay to test for compound auto fluorescence at 535 nm (green) in HEK293 cells (AID 720680)
[2] = qHTS assay to test for compound auto fluorescence at 460 nm (blue) in HEK293 cell free culture (AID 720681)
How it was run: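 Blue fluorescence (Ex 405/Em 460 nm, triamterene-equivalent) was read immediately after pin transfer of compound or DMSO into medium (DMEM, 10% FBS) without cells.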

[3] = qHTS assay to test for compound auto fluorescence at 535 nm (green) in HEK293 cell free culture (AID 720682)
How it was run: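 Using fluorescein as calibrant, autofluorescence was quantified at 485/535 nm in cell-free DMEM containing 10% FBS after pintool addition of compound or vehicle.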

[4] = qHTS assay to test for compound auto fluorescence at 590 nm (red) in HEK293 cell free culture (AID 720683)
How it was run: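 Red-channel autofluorescence of compounds in culture medium (DMEM, 10% FBS), no cells, measured at 540/590 nm. Rose Bengal sodium is the reference fluorophore for equivalence.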

[5] = qHTS assay to test for compound auto fluorescence at 590 nm (red) in HepG2 cell free culture (AID 720684)
How it was run: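 Steps: dispense MEM/10% FBS medium, no cells; pin compound or DMSO vehicle; read red channel, Ex/Em 540/590 nm. Output given as Rose Bengal sodium equivalents.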

[6] = qHTS assay to test for compound auto fluorescence at 460 nm (blue) in HepG2 cell free culture (AID 720685)
How it was run: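 Compound (23 nL) or DMSO pinned into cell-free MEM with 10% FBS; blue fluorescence read at 405/460 nm excitation/emission, expressed as auto-fluorescence equivalency to triamterene.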

[7] = qHTS assay to test for compound auto fluorescence at 535 nm (green) in HepG2 cell free culture (AID 720686)
[8] = qHTS assay to test for compound auto fluorescence at 460 nm (blue) in HepG2 cells (AID 720687)
How it was run: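 Blue-channel autofluorescence (Ex/Em 405/460 nm, triamterene-equivalent) was measured after 1 hr compound exposure at 37 C, 5% CO2. Cells were HepG2, plated overnight at 37 C in MEM plus 10% FBS.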

[9] = qHTS assay to identify small molecule antagonists of the glucocorticoid receptor (GR) signaling pathway - cell viability counter screen (AID 720693); note: nearly all actives have a fitted effect of over 55% in size; note: potency is the fitted concentration of half-maximal effect
[10] = qHTS assay for identifying genotoxic compounds that show differential cytotoxicity against isogenic chicken DT40 cell lines with known DNA damage response pathways - wild type cell line (AID 743012); note: nearly all actives have a fitted effect of over 60% in size; note: potency is the fitted concentration of half-maximal effect
How it was run: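 Cells (DT40 wild type, 300/well) are treated with DMSO-dissolved compounds after a ~0.5 h pre-incubation and kept 40 h at 37 C/5% CO2. Viability is then measured by CellTiter-Glo luminescence following 30 min at room temperature.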

[11] = qHTS assay for identifying genotoxic compounds that show differential cytotoxicity against isogenic chicken DT40 cell lines with known DNA damage response pathways - Rad54/Ku70 mutant cell line (AID 743015); note: nearly all actives have a fitted effect of over 60% in size; note: potency is the fitted concentration of half-maximal effect
[12] = qHTS assay to identify small molecule antagonists of the androgen receptor (AR) signaling pathway - cell viability counter screen (AID 743033; note: nearly all actives have a fitted effect of over 45% in size; note: potency is the fitted concentration of half-maximal effect)
[13] = qHTS assay to identify small molecule antagonists of the androgen receptor (AR) signaling pathway using the MDA cell line - cell viability counter screen (AID 743041; note: nearly all actives have a fitted effect of over 45% in size; note: potency is the fitted concentration of half-maximal effect)
How it was run: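 Cells were plated at 3,000 per well and left 5 h. Compounds in DMSO were then pinned in, followed by R1881. After 16 h at 37C, CellTiter-Fluor fluorescence gave viability.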

[14] = qHTS assay for identifying genotoxic compounds that show differential cytotoxicity against isogenic chicken DT40 cell lines with known DNA damage response pathways - Rev3 mutant cell line (AID 743014); note: nearly all actives have a fitted effect of over 55% in size; note: potency is the fitted concentration of half-maximal effect
[15] = molecular target: Glucocorticoid receptor (Homo sapiens) (UniProt P04150); assay: qHTS assay to identify small molecule agonists of the glucocorticoid receptor (GR) signaling pathway (AID 720691; active = well fitted activation curve with a large enough effect in the signal ratio in the repeat runs, not every such curve was filed as active; the % refers to the signal ratio)
Sequence of Glucocorticoid receptor (Homo sapiens) (P04150 whole entry, looked up): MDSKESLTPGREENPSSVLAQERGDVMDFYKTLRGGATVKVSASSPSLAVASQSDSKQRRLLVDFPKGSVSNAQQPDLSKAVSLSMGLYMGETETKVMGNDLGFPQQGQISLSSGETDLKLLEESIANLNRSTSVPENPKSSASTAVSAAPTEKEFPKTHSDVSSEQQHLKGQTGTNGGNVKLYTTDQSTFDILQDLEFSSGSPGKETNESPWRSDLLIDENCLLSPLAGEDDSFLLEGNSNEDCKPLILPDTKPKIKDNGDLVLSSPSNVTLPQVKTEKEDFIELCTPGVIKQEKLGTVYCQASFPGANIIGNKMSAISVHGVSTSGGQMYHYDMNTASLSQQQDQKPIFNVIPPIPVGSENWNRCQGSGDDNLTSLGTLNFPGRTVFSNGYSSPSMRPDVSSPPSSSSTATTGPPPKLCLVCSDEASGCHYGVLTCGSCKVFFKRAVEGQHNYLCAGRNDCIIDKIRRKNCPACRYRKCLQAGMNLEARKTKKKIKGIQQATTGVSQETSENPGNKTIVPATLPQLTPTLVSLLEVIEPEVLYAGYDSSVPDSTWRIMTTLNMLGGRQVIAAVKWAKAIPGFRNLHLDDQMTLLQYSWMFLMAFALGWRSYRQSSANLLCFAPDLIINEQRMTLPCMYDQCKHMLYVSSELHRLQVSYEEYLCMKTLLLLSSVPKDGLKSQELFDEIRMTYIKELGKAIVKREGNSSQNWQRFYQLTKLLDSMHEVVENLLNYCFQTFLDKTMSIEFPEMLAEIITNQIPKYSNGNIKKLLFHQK
How it was run: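 Agonist mode in a HeLa line carrying a GRE-controlled beta-lactamase reporter. Compounds act for 18 h at 37 C before a 2 h room-temperature FRET substrate step and fluorescence reading.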

[16] = molecular target: Androgen receptor (Homo sapiens) (UniProt P10275); assay: qHTS assay to identify small molecule antagonists of the androgen receptor (AR) signaling pathway (AID 743035; active = well fitted inhibition curve with a large enough effect in the signal ratio in the repeat runs, not every such curve was filed as active; the % refers to the signal ratio; note: potency is the fitted concentration of half-maximal effect)
Sequence of Androgen receptor (Homo sapiens) (P10275 whole entry, looked up): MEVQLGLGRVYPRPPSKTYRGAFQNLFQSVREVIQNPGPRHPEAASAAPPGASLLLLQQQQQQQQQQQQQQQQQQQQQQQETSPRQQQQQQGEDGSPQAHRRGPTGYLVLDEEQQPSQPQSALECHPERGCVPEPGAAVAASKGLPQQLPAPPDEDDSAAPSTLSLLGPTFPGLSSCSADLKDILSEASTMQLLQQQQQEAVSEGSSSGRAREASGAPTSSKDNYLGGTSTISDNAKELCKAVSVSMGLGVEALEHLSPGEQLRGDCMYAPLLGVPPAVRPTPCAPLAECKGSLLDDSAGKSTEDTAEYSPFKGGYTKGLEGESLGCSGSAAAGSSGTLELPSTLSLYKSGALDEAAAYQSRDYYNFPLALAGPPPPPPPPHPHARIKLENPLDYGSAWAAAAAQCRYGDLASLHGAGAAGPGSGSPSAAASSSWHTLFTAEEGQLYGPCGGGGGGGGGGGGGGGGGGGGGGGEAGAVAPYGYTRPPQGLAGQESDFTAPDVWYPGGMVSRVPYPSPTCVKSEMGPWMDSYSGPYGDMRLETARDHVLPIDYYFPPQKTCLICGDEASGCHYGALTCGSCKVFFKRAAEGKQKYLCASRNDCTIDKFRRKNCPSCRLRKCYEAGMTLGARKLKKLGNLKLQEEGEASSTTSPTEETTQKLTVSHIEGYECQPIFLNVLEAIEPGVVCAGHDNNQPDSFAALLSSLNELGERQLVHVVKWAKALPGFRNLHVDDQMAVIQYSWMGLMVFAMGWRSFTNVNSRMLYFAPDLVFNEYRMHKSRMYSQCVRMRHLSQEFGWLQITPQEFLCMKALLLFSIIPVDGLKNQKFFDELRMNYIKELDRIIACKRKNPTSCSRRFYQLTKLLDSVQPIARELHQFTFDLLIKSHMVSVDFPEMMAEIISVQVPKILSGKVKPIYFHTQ
How it was run: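 Antagonism is scored as loss of R1881-driven beta-lactamase reporter expression in HEK293 cells carrying the reporter under a UAS element, after 16 h co-treatment at 37C and a 2 h room-temperature FRET substrate read.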

[17] = molecular target: Androgen receptor (Homo sapiens) (UniProt P10275); assay: qHTS assay to identify small molecule agonists of the androgen receptor (AR) signaling pathway using the MDA cell line (AID 743040; note: nearly all actives have a fitted effect of over 20% in size)
How it was run: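 Cells plated, 5 h at 37C/0% CO2; compound or DMSO pinned; 16 h at 37C; ONE-Glo added; luminescence measured after 30 min at room temperature. Reporter line: MDA-kb2 with MMTV-luciferase responsive to AR and GR.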

[18] = molecular target: Androgen receptor (Homo sapiens) (UniProt P10275); assay: qHTS assay to identify small molecule antagonists of the androgen receptor (AR) signaling pathway using the MDA cell line (AID 743042; note: potency is the fitted concentration of half-maximal effect; nearly all actives have a fitted effect of over 55% in size)
How it was run: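 Antagonist mode: compounds plus R1881 agonist added to MDA-kb2 AR-luc cells, incubated 16 h at 37C. Luciferase reporter luminescence quantified, with multiplexed CellTiter-Fluor readout for cell viability.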

| Compound | Potency [1] | Potency [2] | Potency [3] | outcome [4] | outcome [5] | Potency [6] | Potency [7] | Potency [8] | Potency [9] | Potency [10] | Potency [11] | Potency [12] | Potency [13] | Potency [14] | Potency [15] | Potency [16] | outcome [17] | Potency [18] |
| --- | --- | --- | --- | --- | --- | --- | --- | --- | --- | --- | --- | --- | --- | --- | --- | --- | --- | --- |
| O=S(=O)(O)c1ccc2nc(-c3ccccc3)[nH]c2c1 | inactive | inactive | inactive | inactive | inactive | inactive | inactive | inactive | 20.8 µM (active) | inactive and 46.2 µM (active) | 58.2 µM (active) | inactive | inactive |  |  |  |  |  |
| c1ccc2cc3c(ccc4ccccc43)cc2c1 | inactive | inactive | inactive | inactive | inactive | inactive | inactive | inactive | inactive |  | inactive | inactive | inactive | inactive |  |  |  |  |
| O=C1Nc2ccccc2C1(c1ccc(O)cc1)c1ccc(O)cc1 | inactive | inactive | inactive | inactive | inactive |  | inactive | inactive | inactive | 68.6 µM (active) |  | inactive |  | 61.1 µM (active) |  |  |  |  |
| C[N+]1([O-])CCOCC1 | inactive | inactive | inactive | inactive | inactive |  | inactive | inactive |  | inactive | inactive | inactive | inactive | inactive | inactive |  |  |  |
| Cc1c(O)cccc1C(=O)N[C@@H](CSc1ccccc1)[C@H](O)CN1C[C@H]2CCCC[C@H]2C[C@H]1C(=O)NC(C)(C)C | inactive | inactive | inactive | inactive | inactive | inactive | inactive | inactive |  | 11.9 µM (active) and 29.8 µM (active) | 13.3 µM (active) and 18.8 µM (active) | 19 µM (active) and 16.9 µM (active) | 27.8 µM (active) and 59.5 µM (active) | 13.3 µM (active) and 23.7 µM (active) |  | 10.7 µM (active) and 6.74 µM (active) | inactive | 26.6 µM (active) and 29.8 µM (active) |
| CCCCCCC(O)CCCCCCCCCCC(=O)O (centres undefined) | inactive | inactive | inactive | inactive | inactive |  | inactive | inactive | inactive | inactive | inactive and 48.6 µM (active) | inactive | inactive | inactive | inactive |  |  |  |
| O=C1CC2(CCCC2)CC(=O)N1CCCCN1CCN(c2ncccn2)CC1 | inactive | inactive | inactive | inactive | inactive | inactive | inactive | inactive | inactive | 21.1 µM (active) and 13.7 µM (active) | 21.1 µM (active) and 15.4 µM (active) | inactive and 21.9 µM (active) | inactive | 7.7 µM (active) |  |  |  |  |
